# MITF TRPM1 inh: inhibitors of MITF-driven TRPM1 promoter in melanoma cells | SK-MEL-5 TRPM1 promoter luciferase, 24 h | inhibition, % at 12.5 µM | hit rate 0.83% among 330,000 | AID 488899;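 active means mean inhibition across replicates of 60% or more, whatever share of single replicates reaches that level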
# PAX8 reporter: PAX8 transcriptional activity inhibition | RMG-I TPO-luciferase reporter, SteadyGlo, 24 h | inhibition, % at 12.6 µM | hit rate 1.2% among 360,000 | AID 652154;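 active means mean replicate inhibition at least 60% with every replicate also reaching 60%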;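 further: luciferase light reporting Pax8 driven TPO promoter activity; plate controls were median of neutral control wells for no effect and mitoxantrone controls for full effect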
# EWS-Fli block: EWS/Fli transcriptional activity inhibition; hit rate 0.67% among 350,000; AID 651661; inhibition, % at 12.6 µM; A673 NR0B1-luciferase reporter, viability-normalised;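 active means mean inhibition of at least 50% after viability correction, with every replicate also passing that limit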;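 further: firefly luciferase signal divided by Alamar Blue viability fluorescence both relative to DMSO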
# Peg3 prom inh: reduces Peg3 promoter-driven luciferase expression in HeLa; hit rate 1.7% among 360,000; HeLa PEG-Prom luciferase reporter, luminescence, overnight; AID 588405; inhibition, % at 20 µM;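 active means inhibition of at least 50% at 20 µM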
# ABHD5-PLIN5 inh: inhibitors of human ABHD5-perilipin-5 interaction; Split G. princeps luciferase complementation, luminescence, 4 h; inhibition, % at 4 µM; hit rate 0.78% among 360,000; AID 602281;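 active means inhibition above the mean inhibition across every tested compound plus 3 SD, cut at about 22% in these data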;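 further: 0% = DMSO only wells and the 100% control is not disclosed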
# Target sequence (Q00G26 whole entry, looked up): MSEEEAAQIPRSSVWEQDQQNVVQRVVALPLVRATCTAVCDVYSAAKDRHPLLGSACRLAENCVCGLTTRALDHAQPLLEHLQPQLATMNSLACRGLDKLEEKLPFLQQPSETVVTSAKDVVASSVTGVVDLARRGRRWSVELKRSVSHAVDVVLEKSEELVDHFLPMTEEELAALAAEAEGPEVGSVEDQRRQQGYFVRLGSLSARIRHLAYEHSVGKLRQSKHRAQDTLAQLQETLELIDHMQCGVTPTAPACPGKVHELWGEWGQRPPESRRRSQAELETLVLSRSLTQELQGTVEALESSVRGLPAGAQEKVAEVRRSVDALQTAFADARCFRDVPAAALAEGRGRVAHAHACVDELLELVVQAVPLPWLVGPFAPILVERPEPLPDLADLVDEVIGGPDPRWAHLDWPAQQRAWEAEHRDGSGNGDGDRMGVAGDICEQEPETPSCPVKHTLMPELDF
# Target sequence (Q8WTS1 whole entry, looked up): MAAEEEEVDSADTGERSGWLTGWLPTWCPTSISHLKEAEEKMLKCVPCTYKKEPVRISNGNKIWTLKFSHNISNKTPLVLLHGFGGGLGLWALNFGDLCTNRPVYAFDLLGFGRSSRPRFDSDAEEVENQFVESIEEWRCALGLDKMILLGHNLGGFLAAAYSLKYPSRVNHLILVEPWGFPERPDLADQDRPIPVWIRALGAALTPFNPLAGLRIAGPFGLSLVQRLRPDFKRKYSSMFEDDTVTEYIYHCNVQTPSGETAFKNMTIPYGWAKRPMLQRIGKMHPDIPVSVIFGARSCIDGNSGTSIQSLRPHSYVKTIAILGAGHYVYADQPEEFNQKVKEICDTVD
# Shn3 inh set2: inhibitors of Schnurri-3 3'UTR reporter in osteoblasts. Clone20 osteoblast Shn3 3'UTR firefly luciferase, 24 h. inhibition, % at 12.5 µM. hit rate 0.52% among 360,000. AID 588674;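 active means mean inhibition of at least 75% with every replicate also reaching 75%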;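 further: 0% = median of neutral control wells and 100% = pilot-screen positive control compound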
# ABHD5-PLIN5 conf: ABHD5-PLIN5 interaction inhibition, confirmed; shares compounds with ABHD5-PLIN5 inh; biochemical ABHD5-PLIN5 interaction, luminescence; inhibition, % at 4 µM; hit rate 67% among 2,200; in the data active means inhibition above about 23%;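 further: 0% = DMSO vehicle wells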
# HNF4 split-luc: active in HNF4 split-luciferase counter-screen for ABHD5-PLIN5 inhibitors; shares compounds with ABHD5-PLIN5 inh; inhibition, % at 4 µM; hit rate 77% among 2,200; HNF4 dimerization, luminescence, biochemical;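 active means mean inhibition across replicate wells exceeding the computed hit threshold, cut at about 13% in these data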;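 further: light from luciferase halves that rejoin when HNF4 fusion proteins dimerize; 0% = DMSO only wells and the 100% control is not given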
# * marks the source's active call; other numbers are inactive results; ? = inconclusive; . = no result shown. In the library only some 3% were active in any assay of this set; here they are far more common.
SMILES,MITF TRPM1 inh,PAX8 reporter,EWS-Fli block,Peg3 prom inh,ABHD5-PLIN5 inh,Shn3 inh set2,ABHD5-PLIN5 conf,HNF4 split-luc
COCCN(CC(=O)NC1CCCCC1)C(=O)/C=C/C(=O)c1ccc(OC)cc1O,94*,91*,39,97*,62*,98*,102*,106*
CC(=O)N(Cc1c(C)nn(-c2ccccc2)c1Cl)c1ccc(Cl)cc1,-1,-6,.,22,-3,17,.,.
O=C(C[C@H]1CC[C@H]2[C@@H](COC[C@H](O)CN2Cc2cccc(Cl)c2)O1)Nc1nccs1,.,11,-4,.,.,.,.,.
CCC(=O)N(C)C[C@@H]1Oc2cc(C3=CCCCC3)ccc2S(=O)(=O)N([C@@H](C)CO)C[C@H]1C,.,.,10,.,.,.,.,.
COc1cccc(/C=C/C(=O)c2ccc(NS(=O)(=O)c3ccc(C)cc3)cc2)c1,3,-10,.,29,32*,23,80*,61*
C[C@@H]1CN([C@@H](C)CO)S(=O)(=O)c2ccc(C#Cc3ccncc3)cc2O[C@H]1CN(C)C(=O)C1CCC1,.,.,-7,.,.,.,.,.
O=C1/C(=C/c2ccccc2)CN(C(=O)CCN2CCOCC2)C/C1=C\c1ccccc1,101*,-19,65*,96*,99*,7,103*,105*
COc1ccc(/C=C2\CCC/C(=C\c3ccc(OC)c(OC)c3OC)C2=O)c(OC)c1OC,-6,13,8,23,38*,23,10,16*
C[C@@H]1CCCCO[C@@H](CN(C)CC2CC2)[C@@H](C)CN([C@H](C)CO)C(=O)c2cc(NC(=O)Cc3ccccc3)ccc2O1,.,-13,.,.,.,.,.,.
Cc1cccn2c(=O)c3cc(C#N)c(=NC(=O)c4ccco4)n(Cc4ccco4)c3nc12,-14,-5,10,11,39*,.,23*,54*
CC(=O)Oc1ccc(C23c4ccccc4C2(OC(C)=O)c2cc(OC(C)=O)ccc23)cc1 (stereo not given),47,9,17,34,99*,15,102*,53*
Cc1cccc(C)c1NC(=O)C(c1ccccc1)n1c(=O)c(-c2ccco2)nc2ccccc21 (stereo not given),.,12,-10,.,88*,.,56*,23*
CSc1nc2ccccc2cc1/C=C(\C#N)c1cccc(C)c1,15,.,.,27,49*,5,-12,1
COc1ccc(CC2=CC(=O)c3ccccc3C2=O)cc1,8,18,69*,47,85*,89*,100*,108*
Cc1ccccc1NC(=O)Nc1nc(CN)cs1,.,4,-5,-2,-4,-4,.,.
Cc1sc2ncnc(N3CCC(C(=O)NNC(=O)COc4ccc(Cl)cc4)CC3)c2c1C,7,1,11,20,-9,0,.,.
CO[C@H]1CN(C)C(=O)c2cc(NC(C)=O)ccc2OC[C@@H](C)N(C(=O)c2ccccn2)C[C@@H]1C,.,.,1,.,.,.,.,.
O=C(C=Cc1ccccc1)c1ccc([N+](=O)[O-])cc1,-8,-17,0,40,67*,-7,95*,91*
C[C@@H]1CN([C@@H](C)CO)C(=O)c2cc(-c3ccc(C#N)cc3)cnc2O[C@H]1CN(C)C(=O)c1cccnc1,.,-9,-5,.,.,.,.,.
C[C@@H]1CCCCO[C@H](CN(C)C(=O)Nc2ccc(C(F)(F)F)cc2)[C@@H](C)CN([C@H](C)CO)C(=O)c2cc(NC(=O)Nc3ccc(F)cc3)ccc2O1,.,8,-14,.,.,.,.,.
CN(C)CC/C=C1\c2ccc(F)cc2Sc2cc(F)c(Cl)cc21,.,23,13,16,4,23,.,.
CCOc1ccc(C(=O)OC(C)C(=O)N2CCN(Cc3ccccc3)CC2)cc1 (stereo not given),12,.,-1,1,0,11,.,.
CCn1c(C)c(CS(=O)(=O)c2ccccc2)[nH]c1=O,2,-12,1,12,34*,-2,57*,77*
CCN(CC)CCOc1ccccc1OC,0,0,.,6,-6,-10,.,.
COc1ccc(-c2sc3ccccc3c2-c2ccc(OCCN(C)C)cc2)cc1,76*,100*,43,101*,40*,51,21,8
SMILES,MITF TRPM1 inh,PAX8 reporter,EWS-Fli block,Peg3 prom inh,ABHD5-PLIN5 inh,Shn3 inh set2,ABHD5-PLIN5 conf,HNF4 split-luc
COc1ccc(C(=O)N/N=C/c2c[nH]c3ccccc23)cc1,-6,-37,-43,-76,-3,-16,.,.
CC1(C)CC(=O)C(=Cc2cn(CCC#N)nc2-c2ccc(F)cc2)C(=O)C1,-6,-7,4,16,23*,-5,45*,38*
Nc1nc(Sc2c([N+](=O)[O-])cc(C(F)(F)F)cc2[N+](=O)[O-])n[nH]1,4,21,55*,-2,58*,60,79*,98*
CN1c2ccc(-c3cccc(F)c3)cc2[C@@H]2[C@@H](CCN2S(=O)(=O)c2cccc(F)c2)[C@H]1CO,.,2,8,.,.,.,.,.
CCC(=O)Nc1cccc(C(=O)/C=C/c2ccccc2)c1,10,.,.,102*,68*,-36,75*,53*
COc1cc(/C=C/C(=O)c2ccc(C)c([N+](=O)[O-])c2)cc(OC)c1O,8,14,-27,63*,65*,45,79*,72*
Cc1ccc(C2CC(c3ccccc3)=NN2C(=S)Nc2ccccc2)o1 (stereo not given),27,.,.,-8,42*,-2,5,3
C=C1CCc2c([nH]c3ccc(OCC(C)C)cc23)C1=O,58,111*,?,103*,42*,81,90*,73*
O=C(Nc1ccc2c(c1)OCO2)N[C@H]1C=C[C@@H](CC(=O)N2CCN(c3ccccc3)CC2)O[C@H]1CO,.,5,-7,.,.,.,.,.
CNC[C@@H]1Oc2ccc(NC(=O)Nc3ccc(F)cc3)cc2CC(=O)N([C@H](C)CO)C[C@H]1C,.,-11,-4,.,.,.,.,.
COC1=C(C)C(O)=C(C(=O)/C=C/c2ccccc2)C(=O)C1(C)C,-4,-7,13,33,20,-7,.,.
C(#Cc1ccccc1)C[N+]1(CC#Cc2cccc3ccccc23)CCCC1,?,63*,8,25,27*,84,11,3
COc1cccc(-c2ccc([C@@H]3[C@H](CO)N4CCCCN(C(=O)NC(C)C)C[C@@H]34)cc2)c1,.,-3,.,.,.,.,.,.
C[C@H]1CN([C@@H](C)CO)C(=O)CCCn2cc(nn2)CO[C@H]1CN(C)C(=O)Nc1ccccc1F,.,.,2,.,.,.,.,.
CCN1CCN(Cc2c(O)ccc3c2O/C(=C\c2ccccc2)C3=O)CC1,-2,38,3,14,5,-21,.,.
CC1(C)CC(=O)C(CS(=O)(=O)c2ccccc2)=C(O)C1,-3,.,.,-13,44*,-1,50*,92*
COc1cccc(C(=O)/C=C/c2ccc(OCC#N)c(OC)c2)c1,55,18,.,107*,55*,3,86*,77*
